Measured values reported in PubChem BioAssay (NCATS).
Results filed as inconclusive are left out. Entries that show only a call come without a potency. Where a structure was tested more than once in an assay, its records may differ in their call. Active and inactive are the calls of the source. Calls follow the shape of the dose curve; as a rule, active = well fitted cell-killing curve with a large enough effect; inconclusive = small, poorly fitted or top-dose-only effect, or effect the other way; inactive = flat fitted curve, though single readings scatter.

These compounds were tested on HeLa (assay: Primary qHTS to identify gynecologic anti-cancer compounds using libraries of approved drugs and bioactive compounds (AID 1345084; also: nearly all actives have a fitted effect of over 55% in size)). Conditions: Gynecologic cancer cell panel viability, ATPlite luminescence, 48 h; series mostly up to 57.5 µM.
Method in brief: (§1)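 48 h compound exposure at 37 C, 5% CO2; five-point qHTS. ATPlite luminescence readout of cell ATP.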
Potency is read from the fitted curve at half-maximal effect.

Compound	Potency
O=c1[nH]sc2cc(Cl)ccc12	inactive
Cc1cc(OCCOCC[N+](C)(C)Cc2ccccc2)ccc1C(C)(C)CC(C)(C)C	inactive
O=C1Nc2ccccc2C1(c1ccc(O)cc1)c1ccc(O)cc1	inactive
CC[C@@]1(O)C(=O)OCc2c1cc1n(c2=O)Cc2c-1nc1ccccc1c2/C=N/OC(C)(C)C	inactive
O=C(O)CNC(=O)CNC(=O)CNC(=O)CSC(=O)c1ccccc1	inactive
CN1CCC(Nc2ncc3ncnc(Nc4ccc(F)c(Cl)c4)c3n2)CC1	inactive
CC1CC(=O)NN=C1c1ccc(NCC(C)(C)NCC(O)COc2cc(Cl)ccc2C#N)cc1 (stereo not given)	inactive
O=S(=O)(O)c1ccc2nc(-c3ccccc3)[nH]c2c1	inactive
C[C@H](CN1CCCC1)C(=O)c1ccc(C(F)(F)F)cc1	inactive
CC(C(O)c1ccccc1)N(C)CCOC(c1ccccc1)c1ccccc1 (stereo not given)	inactive
CC(NCCC(c1ccccc1)c1ccccc1)c1ccccc1 (stereo not given)	inactive
Oc1ccc(CCNCCCCCCNCCc2ccccc2)cc1O	inactive
CCN(CC)CCOc1ccc(/C(=C(\Cl)c2ccccc2)c2ccccc2)cc1	inactive
CCOC(=O)C1=C(C)NC(C)=C(C(=O)OCC)C1c1ccccc1/C=C/C(=O)OC(C)(C)C	inactive
O=C(Nc1ccc(S(=O)(=O)N2CCOCC2)cc1)c1cc(Cl)ccc1NS(=O)(=O)c1ccc(Cl)s1	inactive
OC1(c2ccc(Cl)c(C(F)(F)F)c2)CCN(CCCC(c2ccc(F)cc2)c2ccc(F)cc2)CC1	25.1 µM (active) and inactive
Nc1cccc2c(N)cccc12	inactive

What follows are compounds tested on Hek293T in the same assay as above. Conditions: Gynecologic cancer cell panel viability, ATPlite luminescence, 48 h, control line for the selectivity index; series mostly up to 57.5 µM.
Method in brief: as §1

Compound	Potency
O=C1Nc2ccccc2C1(c1ccc(O)cc1)c1ccc(O)cc1	inactive
CC[C@@]1(O)C(=O)OCc2c1cc1n(c2=O)Cc2c-1nc1ccccc1c2/C=N/OC(C)(C)C	0.355 µM (active)
O=C(O)CNC(=O)CNC(=O)CNC(=O)CSC(=O)c1ccccc1	inactive
Nc1c2ccccc2nc2ccccc12	8.91 µM (active)
CC1CC(=O)NN=C1c1ccc(NCC(C)(C)NCC(O)COc2cc(Cl)ccc2C#N)cc1 (stereo not given)	inactive
O=S(=O)(O)c1ccc2nc(-c3ccccc3)[nH]c2c1	inactive
C[C@H](CN1CCCC1)C(=O)c1ccc(C(F)(F)F)cc1	inactive
COC(=O)c1cc(Cl)ccc1NS(=O)(=O)C(F)(F)F	inactive
CC(NCCC(c1ccccc1)c1ccccc1)c1ccccc1 (stereo not given)	inactive
Oc1ccc(CCNCCCCCCNCCc2ccccc2)cc1O	inactive
CCOC(=O)C1=C(C)NC(C)=C(C(=O)OCC)C1c1ccccc1/C=C/C(=O)OC(C)(C)C	inactive
O=C(Nc1ccc(S(=O)(=O)N2CCOCC2)cc1)c1cc(Cl)ccc1NS(=O)(=O)c1ccc(Cl)s1	inactive
CO[C@@H]1[C@@H](OC)[C@H](C)[C@@](O)(CC(=O)O)O[C@H]1[C@H](C)[C@H]1O[C@@]2(CC[C@@](C)([C@H]3CC[C@@](C)([C@@H]4O[C@@H]([C@H]5O[C@](C)(O)[C@H](C)C[C@@H]5C)C[C@@H]4OC4C[C@H](OC)[C@@H](OC)[C@H](C)O4)O3)O2)C[C@H](O)[C@H]1C (stereo not given in full)	2.82 µM (active)
Nc1cccc2c(N)cccc12	inactive

What follows are compounds tested on JEG-3 in the same assay as above. Conditions: Gynecologic cancer cell panel viability, ATPlite luminescence, 48 h; series mostly up to 57.5 µM.
Method in brief: as §1

Compound	Potency
O=c1[nH]sc2cc(Cl)ccc12	inactive
Cc1cc(OCCOCC[N+](C)(C)Cc2ccccc2)ccc1C(C)(C)CC(C)(C)C	inactive
O=C1Nc2ccccc2C1(c1ccc(O)cc1)c1ccc(O)cc1	inactive
CC[C@@]1(O)C(=O)OCc2c1cc1n(c2=O)Cc2c-1nc1ccccc1c2/C=N/OC(C)(C)C	inactive
O=C(O)CNC(=O)CNC(=O)CNC(=O)CSC(=O)c1ccccc1	inactive
COc1c(C)c2c(c(O)c1C/C=C(\C)CCC(=O)OCCN1CCOCC1)C(=O)OC2	inactive
CC1CC(=O)NN=C1c1ccc(NCC(C)(C)NCC(O)COc2cc(Cl)ccc2C#N)cc1 (stereo not given)	inactive
O=S(=O)(O)c1ccc2nc(-c3ccccc3)[nH]c2c1	inactive
C[C@H](CN1CCCC1)C(=O)c1ccc(C(F)(F)F)cc1	inactive
COC(=O)c1cc(Cl)ccc1NS(=O)(=O)C(F)(F)F	inactive
CC(NCCC(c1ccccc1)c1ccccc1)c1ccccc1 (stereo not given)	inactive
Oc1ccc(CCNCCCCCCNCCc2ccccc2)cc1O	inactive
CCCCCCCCCCCCCCCCCCNC(=O)OC1CCN(C(=O)OC[C@H](COC(=O)N(Cc2cccc[n+]2CC)C(=O)c2ccccc2OC)OC)CC1	inactive
CCN(CC)CCOc1ccc(/C(=C(\Cl)c2ccccc2)c2ccccc2)cc1	inactive
Nc1ccc2c(c1)CN1C(=O)c3ccccc3C1=N2	11.2 µM (active)
CCOC(=O)C1=C(C)NC(C)=C(C(=O)OCC)C1c1ccccc1/C=C/C(=O)OC(C)(C)C	inactive
O=C(Nc1ccc(S(=O)(=O)N2CCOCC2)cc1)c1cc(Cl)ccc1NS(=O)(=O)c1ccc(Cl)s1	inactive
CO[C@@H]1[C@@H](OC)[C@H](C)[C@@](O)(CC(=O)O)O[C@H]1[C@H](C)[C@H]1O[C@@]2(CC[C@@](C)([C@H]3CC[C@@](C)([C@@H]4O[C@@H]([C@H]5O[C@](C)(O)[C@H](C)C[C@@H]5C)C[C@@H]4OC4C[C@H](OC)[C@@H](OC)[C@H](C)O4)O3)O2)C[C@H](O)[C@H]1C (stereo not given in full)	6.31 µM (active)
CCCCCC(=O)O[C@]1(C(C)=O)CC[C@H]2[C@@H]3CCC4=CC(=O)CC[C@]4(C)[C@H]3CC[C@@]21C	inactive
